PubChem BioAssay AID652154 (Broad Institute, 2013)
About 4,200 (1.2%) of roughly 360,000 compounds were called active. The sample holds actives, similar compounds and a random draw of the others, so the mix is not that of the screen.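 The calls were made as follows: active = mean replicate inhibition at least 60% with every replicate also reaching 60%; inconclusive = only one of the two criteria is met; inactive = mean below 60% and not all replicates reaching 60%.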

assay: PAX8 transcriptional activity inhibition in RMG-I – RMG-I cells, luciferase, single concentration, primary screen (AID 652154); conditions: RMG-I TPO-luciferase reporter, SteadyGlo, 24 h; at 12.6 µM; active compounds read high;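 also: luciferase light reporting Pax8 driven TPO promoter activity; plate controls were median of neutral control wells for no effect and mitoxantrone controls for full effect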

inhibition, inactive:
COc1cc(OC)cc(C(=O)N[C@H](C(=O)OCC(=O)NC(C)c2ccccc2)C(C)C)c1 (some centres undefined) -10.5%, CCC(=O)N1C[C@@H](C)[C@@H](OC)CN(C)C(=O)c2ccc(NC(=O)C3CCCCC3)cc2OC[C@@H]1C -13.2%, COc1ccc(NC(=O)N(C)C[C@H]2Oc3ccc(NC(=O)Cc4cn(C)c5ccccc45)cc3CC(=O)N([C@@H](C)CO)C[C@H]2C)cc1 16.5%, C[C@H](CO)N1C[C@H](C)[C@@H](CN(C)C(=O)Nc2ccnc(N3CCOCC3)c2)OCc2ccccc2-c2ccccc2C1=O -26.9%, O=C(C[C@H]1CC[C@H]2[C@@H](COC[C@@H](O)CN2CCC(F)(F)F)O1)NCc1ccc2c(c1)OCO2 -15.5%, C[C@H](CO)N1C[C@H](C)[C@H](CN(C)Cc2ccc(C(F)(F)F)cc2)OCCCC[C@H](C)Oc2ccc(NS(=O)(=O)c3ccc(Cl)cc3)cc2C1=O 19.1%, CCCNC(=O)Nc1ccc2c(c1)C(=O)N(C)[C@@H]1CC[C@@H](CC(=O)NC)O[C@H]1CO2 -19.9%, O=C(Nc1cccc([N+](=O)[O-])c1)N1CCc2ccccc2C1 -115%, O=C(CCOc1ccccc1)NCc1ccccc1 -18.5%, COc1ccc(NC(=O)N(C)C[C@H]2OCCCC[C@@H](C)Oc3ccc(NS(=O)(=O)c4ccc(F)cc4)cc3C(=O)N([C@@H](C)CO)C[C@@H]2C)cc1 1.37%, Cc1noc(C)c1NC(=O)N(C)C[C@@H]1OCCCC[C@H](C)Oc2ccc(NC(=O)C3CCCCC3)cc2C(=O)N([C@H](C)CO)C[C@@H]1C 9.59%, COc1ccc(NC(=O)N(C)C[C@@H]2Oc3ccc(NC(=O)CCCN(C)C)cc3CC(=O)N([C@H](C)CO)C[C@H]2C)cc1 2.7%, CC(C)Cc1nnc(NC(=O)CCc2ccccc2)s1 -22.6%, C[C@H](O)C#Cc1ccc2c(c1)O[C@H](CN(C)C)[C@@H](C)CN([C@H](C)CO)S2(=O)=O -9.29%, CCCNC(=O)C[C@H]1CC[C@H]2[C@@H](COc3ccc(NC(=O)Nc4c(C)noc4C)cc3C(=O)N2C)O1 -6.6%, O=C(Nc1ccccc1F)N1CC(=O)N2[C@@H](CO)[C@H](c3ccc(C#CC4CCCC4)cc3)[C@@H]2C1 11.2%, O=C(CN1CCOCC1)N1CCCCN2[C@@H](CO)[C@H](c3ccc(/C=C/c4ccccc4)cc3)[C@@H]2C1 -11.5%, CC1CCCCC1NC(=O)COc1ccc(C#N)cc1 (centres undefined) -9.56%, COc1ccc2c3c(n(C)c2c1)[C@@H](CO)N(Cc1ccncc1)CC31CN(C(=O)C2CCCCC2)C1 -15.5%, C[C@@H]1CN([C@H](C)CO)C(=O)c2cccc(NS(=O)(=O)c3ccc(F)cc3)c2O[C@H]1CN(C)Cc1ccc(Oc2ccccc2)cc1 16.4%, COc1ccc(S(=O)(=O)Nc2ccc3c(c2)C(=O)N([C@@H](C)CO)C[C@@H](C)[C@H](CN(C)Cc2ccc(C(F)(F)F)cc2)OCCCC[C@@H](C)O3)cc1 27.5%, CCC(=O)c1ccc(OC(=O)/C=C/c2cc(OC)c(OC)c(OC)c2)cc1 -5.71%, C[C@@H]1CN([C@H](C)CO)C(=O)Cc2cc(NC(=O)CCN3CCOCC3)ccc2O[C@@H]1CN(C)S(C)(=O)=O -16.5%, CC=Cc1ccc2n(c1=O)C[C@H]1[C@H](CO)[C@@H](C(=O)N3CCCCC3)N(Cc3ccccn3)[C@@H]21 (mixture of isomers) 0.555%, O=C(NCc1ccccc1Cl)[C@H]1[C@H](CO)[C@H]2Cn3c(cccc3=O)[C@H]2N1C(=O)C1CCC1 -12.8%, COc1ccc(NC(=O)Nc2ccc3c(c2)C(=O)N([C@H](C)CO)C[C@@H](C)[C@H](CN(C)Cc2ccc(Cl)c(Cl)c2)OCCCC[C@@H](C)O3)cc1 57.5%, CN(Cc1ccc(F)cc1)C(=O)CN1C(=O)c2ccccc2S1(=O)=O -2.85%, CCN1[C@@H]2c3cccc(=O)n3C[C@H]1[C@H](CO)[C@H]2C(=O)NC1Cc2ccccc2C1 -4.92%, CN1CCN(C(=O)C[C@@H]2CC[C@@H]3[C@H](COC[C@@H](O)CN3Cc3cccc(F)c3)O2)CC1 -11.1%, CCOc1cc(/C=N/NC(=O)CN2CCCCC2)ccc1O 3.31%, CCC(=O)Nc1ccc2c(c1)C(=O)N(C)C[C@H](OC)[C@H](C)CN(CCC(F)(F)F)[C@H](C)CO2 -9.12%, N#Cc1cccc(-c2ccc([C@H]3[C@@H](CO)N4CCCCN(C(=O)Nc5ccccc5)C[C@H]34)cc2)c1 -12.5%, C[C@@H]1CCCCO[C@@H](CN(C)C(=O)Nc2cccc3ccccc23)[C@H](C)CN([C@H](C)CO)C(=O)c2cc(NC(=O)NC3CCCCC3)ccc2O1 34.7%, COCC(=O)Nc1ccc2c(c1)OC[C@H](C)N(C(=O)COC)C[C@@H](C)[C@H](OC)CN(C)C2=O -25.8%, CS(=O)(=O)N1[C@H](CO)[C@H](c2ccccc2)C12CN(C(=O)C1CC1)C2 -2.16%, O=C(NCC1CC1)[C@@H]1[C@@H](CO)[C@@H]2Cn3c(ccc(C4=CCCC4)c3=O)[C@H]1N2CCC(F)(F)F -4.22%, Cc1cccc(NC(=O)CCN2CC(C)CC(C)C2)c1 (centres undefined) 2.21%, C[C@@H]1CN([C@H](C)CO)S(=O)(=O)c2ccc(C#CC3(O)CCCC3)cc2O[C@@H]1CN(C)C(=O)c1cccnc1 -6.88%, COCC(=O)N(C)C[C@H]1[C@@H](c2ccc(-c3cccnc3)cc2)[C@H](CO)N1C(C)=O 0.314%, O=C(OCC(=O)N1CCN(C(=O)c2ccco2)CC1)c1ccc(Cl)c(Cl)c1 6.78%, Cc1noc(C)c1S(=O)(=O)Nc1ccc2c(c1)C(=O)N([C@H](C)CO)C[C@@H](C)[C@H](CN(C)C(=O)NC(C)C)OCCCC[C@@H](C)O2 16.4%, C[C@H](CO)N1C[C@H](C)[C@@H](CN(C)CC2CCCCC2)Oc2ccc(NC(=O)Cn3cnnn3)cc2CC1=O -19.1%, COc1cccc(S(=O)(=O)N2CCCCN3[C@H](CO)[C@H](c4ccc(C#CC5CC5)cc4)[C@H]3C2)c1 12.2%, COc1ccccc1-n1cn[nH]c1=S 8.11%, CCC(=O)Nc1ccc2c(c1)OC[C@H](C)N(CC1CCOCC1)C[C@@H](C)[C@@H](OC)CN(C)C2=O 6.07%, COCC(=O)Nc1ccc2c(c1)C(=O)N(C)C[C@@H](OC)[C@H](C)CN(C(=O)c1cccnc1)[C@H](C)CO2 -16.5%, C[C@@H]1CN([C@H](C)CO)C(=O)c2cc(NC(=O)Nc3ccccc3)ccc2O[C@@H](C)CCCCO[C@@H]1CN(C)Cc1ccncc1 6.95%

inhibition, active:
COc1ccc(CN2C(=O)C(CC(=O)NCCCCc3ccccc3)CC(C(=O)N3CCOCC3)=C2C)cc1 (centres undefined) 91.4%, C[C@H](CO)N1C[C@H](C)[C@@H](CN(C)Cc2ccc(-c3ccccc3)cc2)Oc2ccc(NC(=O)CCC(F)(F)F)cc2CC1=O 70.4%, C[C@H]1CCCCO[C@H](CN(C)CC2CCCCC2)[C@@H](C)CN([C@@H](C)CO)C(=O)c2cc(NS(=O)(=O)c3ccc(Cl)cc3)ccc2O1 68.9%, C[C@@H]1CCCCO[C@@H](CN(C)C(=O)NC2CCCCC2)[C@H](C)CN([C@H](C)CO)C(=O)c2cc(NS(=O)(=O)c3ccc(Cl)cc3)ccc2O1 89.7%, O=C(Nc1ccccc1Cl)/C(Cl)=C(\Cl)S(=O)c1ccccc1 (centres undefined) 111%, Cc1oc2c(c1C(=O)N1CCOCC1)C(=O)c1ccccc1C2=O 83.3%, CO[C@H]1O[C@H](CO)[C@@H](OC(=O)Nc2ccc(C(F)(F)F)cc2)[C@H](OC(=O)Nc2ccc3c(c2)OCO3)[C@H]1OC(=O)Nc1ccc2c(c1)OCO2 72.5%, C#Cc1cc(N2CCN(C(=O)c3ccoc3)CC2)n2nc(-c3cccc(Cl)c3)cc2n1 107%, C[C@@H]1CN([C@@H](C)CO)C(=O)Cc2cc(NS(=O)(=O)c3ccc(Cl)cc3)ccc2O[C@H]1CN(C)Cc1ccc(C(F)(F)F)cc1 84.5%, C[C@@H]1CN([C@@H](C)CO)S(=O)(=O)c2ccc(C#Cc3ccccc3F)cc2O[C@H]1CN(C)C(=O)c1ccc2c(c1)OCO2 101%, CCCCCCCCC(=O)NCCOc1ccccc1 111%, CC(=O)N1CCOc2ccc(S(=O)(=O)N3CCN(c4cccc(C(F)(F)F)c4)CC3)cc21 92.2%
